Compounds with a hit are over-represented: about 21% of the library has one in this group of screens.
IL1B secr inh: blocks inflammasome-driven IL-1 beta release; THP-1 LPS/ATP IL-1B secretion, AlphaLISA, 16 h; hits give low values; activity change, % at 57.5 µM; hit rate 4.7% among 360,000; in the data active means activity change below about -50%; inconclusive means mostly about -30% to -49%
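Secreted IL-1B measured by AlphaLISA bead assay after 16 h compound exposure of THP-1 cells; compounds (final up to 57.5 uM) added 1 h before LPS (250 ng/mL) and ATP (1.25 mM) stimulation; lower signal means less secretion.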
DRD3 agonist: activates the human D3 dopamine receptor; D3R DiscoveRx beta-arrestin cells, luminescence, 90 min; max activation, %; hit rate 0.58% among 410,000; AID 652048; in the data active means max activation above about 30%
Target sequence (P35462 whole entry, looked up): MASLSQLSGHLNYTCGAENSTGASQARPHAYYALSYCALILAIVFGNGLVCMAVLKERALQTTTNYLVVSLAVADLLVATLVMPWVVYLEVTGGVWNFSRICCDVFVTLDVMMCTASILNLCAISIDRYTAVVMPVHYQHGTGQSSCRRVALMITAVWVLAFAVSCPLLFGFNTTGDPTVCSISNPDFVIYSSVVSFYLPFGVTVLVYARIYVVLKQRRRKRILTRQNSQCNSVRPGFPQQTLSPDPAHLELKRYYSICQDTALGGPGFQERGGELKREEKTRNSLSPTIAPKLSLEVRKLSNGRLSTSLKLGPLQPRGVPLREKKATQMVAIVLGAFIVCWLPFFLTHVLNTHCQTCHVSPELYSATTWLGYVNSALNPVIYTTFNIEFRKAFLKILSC
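Agonist mode: compounds and dopamine controls were applied to plated cells for 90 min at 37 degrees C after an overnight attachment at 1500 cells/well. Luminescent read-out followed 30 - 60 minutes at room temperature with DiscoveRx detection reagent.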
DT40 TDP1 CPT: growth inhibition of DT40 Tdp1-/-;hTDP1 cells with camptothecin (screen for TDP1 inhibitors) | chicken DT40 Tdp1-/-;hTDP1 cells + 20 nM CPT, ATP luminescence, 48 h | Potency, µM (highest dose often 46.2 µM), usual class: inhibitors | hit rate 12% among 420,000; further: nearly all actives have a fitted effect of over 55% in size
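Cell growth measured by CellTiter-Glo luminescence after a minimum 48 h, 37 C compound exposure with 20 nM CPT in Tdp1-knockout DT40 cells stably expressing hTDP1, seeded 400/well; qHTS titration format.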
DT40 TDP1 no CPT: qHTS for Inhibitors of human tyrosyl-DNA phosphodiesterase 1 (TDP1): qHTS in cells in absence of CPT | DT40 Tdp1-/- hTDP1 cells, no CPT, ATP luminescence, 48 h | Potency, µM (series often up to 46.2 µM), actives largely listed as inhibitors | hit rate 15% among 420,000 | AID 686978, 2013; further: nearly all actives have a fitted effect of over 55% in size
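Growth kinetics read by CellTiter-Glo luminescence after ≥48 hr at 37 °C. Cells: DT40 Tdp1-/- stably carrying human TDP1, 400 per well, compound exposure in the absence of CPT (DMSO vehicle).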
ClpP mod: qHTS Assay for Activators of ClpP; hit rate 1.9% among 340,000; Potency, µM (series often up to 57.5 µM); purified B. subtilis ClpP, FRET peptide cleavage, 20 min; ATP-dependent Clp protease proteolytic subunit (Bacillus subtilis (strain 168)), P80244; AID 651965, 2013; active means well fitted falling curve with a large enough effect; inconclusive means small, poorly fitted or top-dose-only effect; inactive means no such curve, though single readings can be large or run the other way; further: the source files actives as falling curves though it sought activators and does not explain the sign; nearly all actives have a fitted effect of over 65% in size
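FRET quenching reversal measured ClpP activation: 10 microg/mL B. subtilis ClpP at pH 8 with the FRET-FV decapeptide, read at 430 nm after 320 nm excitation. The 20-min minus 0-min signal was scaled between DMSO/no-enzyme wells and ADEP (5.8 microM final).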
D3 antag: antagonists of human D3 dopamine receptor | D3R cells, DiscoveRx beta-arrestin luminescence, antagonist mode; hits give low values | hit rate 2.5% among 360,000 | max response, negative = inhibition, % | P35462; in the data active means max response below about -50%; inconclusive means no clear call, values can overlap the other calls
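Cells plated overnight at 1500 cells/well, then exposed to library compounds with dopamine controls for 90 minutes at 37 degrees C. DiscoveRx reagent added for 30–60 minutes at room temperature; luminescence read, quantitative HTS format.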
Numbers stand for hits; . = inactive; ? = inconclusive; / = no result given; [ ] = dose if it differs, or a comment. Unless noted, the call rests on the fitted dose curve; in most records, active means well fitted inhibition curve with a large enough effect; inconclusive means small, poorly fitted or top-dose-only effect; inactive means flat fitted curve, though single readings scatter.

SMILES	IL1B secr inh	DRD3 agonist	DT40 TDP1 CPT	DT40 TDP1 no CPT	ClpP mod	D3 antag
CC1CN(Cc2cccn2-c2ncccn2)Cc2cc(Cl)ccc2O1 (stereo unspecified)	/	/	.[9.04 µM]	?	/	/
Cc1noc(C)c1COc1ccc(C(=O)NCC2CCCO2)cc1 (stereo unspecified)	.	.	.	.	.	-52.2
COc1cc2c(cc1OC)C(c1cccc(F)c1)CC(=O)N2 (stereo unspecified)	.	.	.	?	/	.
O=C(COc1ccccc1Cl)Nc1ccc(S(=O)(=O)Nc2ccccn2)cc1	?	.	?	?	/	.
COc1cc(COc2ccc3c(C)c(Cc4ccccc4)c(=O)oc3c2C)cc(OC)c1OC	.	.	21µM	18µM	16µM	.
COC(=O)c1[nH]c2ccc(Cl)cc2c1NC(=O)Oc1ccccc1	.	.	.	.	10µM	.
COc1ccc(C(=O)NNC(=O)c2ccc(C)cc2)cc1S(=O)(=O)N1CCCC1	.	.	?	?	.	.
C#CCOCCOCCOCCNc1nc(N2CCN(C(=O)CCCCCCCCCCNC(=O)[C@@H](CCSC)n3cc(CCO)nn3)CC2)nc(N2CCN(C(=O)CCCCCCCCCCNC(=O)[C@H](CCC(=O)O)n3cc(CCCCCN)nn3)CC2)n1	-53	.	.	.	.	.
O=C(Nc1ccccc1N1CCOCC1)c1cc(=O)[nH]c2ccccc12	.	.	?	16.4µM	.	.
C=CCc1c(C)nc2nc(SCC(=O)Nc3ccccc3CC)nn2c1C	/	.	.	?	.	/
Nc1ccc(C(=O)O)c(O)c1	.	.	.	.	?	.
O=c1c2ccccc2c(=O)n(-c2ccccc2)n1-c1ccccc1	.	.	?	?	.	.
CCOC(=O)c1ccc(NC(=O)CN2CCc3ccccc3C2)cc1	.	.	.	?	.	-62
COc1ccc(-c2ccc(C(=O)N3CCOCC3)c3occc23)c(C)c1	.	.	15µM	18µM	?	.
COc1ccc(-n2c(=O)c3sc4ccccc4c3n(Cc3ccccc3)c2=O)cc1	/	.	?	.	?	/
Cc1cc(C)cc(NC2=CC(c3cccc(F)c3)N(c3cc(C)cc(C)c3)C2=O)c1 (stereo unspecified)	/	.	?	?	.	/
COc1ccc(CNC(=O)CSc2ncc3c(n2)-c2cc(Cl)ccc2N(C)S3(=O)=O)cc1	/	.	?	.	.	/
Cc1cccc(NCCC(=O)c2ccc([N+](=O)[O-])cc2)c1C	.	.	4.61µM	?	.	.
CC(O)(P(=O)(O)O)P(=O)(O)O	.	.	.	.	.	.
CCCCc1ccc(NC(=O)CSc2nnc(CNC(=O)c3ccco3)o2)cc1	.	.	.	.	.	.
COc1ccc(C=C(C(C)=O)C(=O)c2ccccc2)cc1	-94	.	?	?	.	.
CCCCn1c(=O)c2oc3ccccc3c2n(CC(=O)Nc2cccc(Cl)c2)c1=O	/	.	.	.	.	/
O=C(O)C1C2C=CC(C2)C1C(=O)NC1CCS(=O)(=O)C1 (stereo unspecified)	.	.	.	.	.	-101.7
O=C(CNC1CCCCCC1)Nc1ccccc1N1CCCCC1	.	.	?	20.6µM	.	-63.7
CCOc1ccc(S(=O)(=O)N(C)c2ccc(OCC(=O)Nc3ccccc3F)cc2)cc1	.	.	?	?	.	.
Cc1cccc(NC(=O)CN2CCN(C(=O)CNC(=O)Cc3cccc4ccccc34)CC2)c1C	.	.	23µM	10µM	.	.
Cc1ccc(S(=O)(=O)NCCc2cn3c(C)csc3n2)cc1	/	.	.	.	.	/
CCC(c1nnnn1Cc1ccco1)N(Cc1ccccc1OC)Cc1cc2cc(C)ccc2[nH]c1=O (stereo unspecified)	.	.	?	23µM	.	.
COc1ccccc1N1CCN(CCCCN2C(=O)CCC2=O)CC1	/	/	.	.	/	/

Source: PubChem (National Center for Advancing Translational Sciences (NCATS))
